Several values for one entry are separate records, joined by “and”; a condition that tells them apart may be missing. Equal values may be shown once. Results filed as inconclusive are left out. A number with no mark means an inactive call. Activity calls are given as the source filed them. Calls come from the whole dose curve; as a rule, active = well fitted activation curve with a large enough effect in the repeat runs; inconclusive = weak or mixed curves; inactive = flat fitted curve, though single readings scatter.
test: A CellTox Green Cytotoxicity Assay to monitor cytotoxicity in HepG2 cells - 32 hour (AID 1224883); conditions: CellTox Green fluorescence; series mostly up to 76.8 µM; cytotoxicity increase: at the top concentration; note: nearly all actives have a fitted effect of over 50% in size
From the text: National Center for Advancing Translational Sciences [NCATS]
NIH Chemical Genomics Center [NCGC]
U.S. Environmental Protection Agency [EPA]
National Institutes of Environmental Health Sciences [NIEHS]
National Toxicology Program [NTP]
Cell-based models are critical for drug discovery. Determining the natural cytotoxic effects resulting from test compounds is an essential research activity. A CellTox Green Cytotoxicity Assay to monitor cytotoxicity in real time of continues cell culture during 40 hours of the compound treatment was used to screen Tox21 10K library compounds in HepG2 cells. CellTox Green Cytotoxicity Assay is a nonlytic, homogeneous, biofluorescent method to measure cytotoxicity in cell culture after experimental manipulation. The assay system uses a proprietary asymmetric cyanine dye that is excluded from viable cells but preferentially stains the dead cell's DNA. […] Viable cells produce no appreciable increases in fluorescence. Therefore, the fluorescence signal produced by the binding interaction with dead cell DNA is proportional to cytotoxicity.
The mixture of HepG2 cell suspension and reagents were dispensed at 600cells/6 ul/well in 1536-well tissue culture treated black solid bottom plates using a Multidrop dispenser. After the assay plates were incubated at a 37 C/5% CO2 incubator for 5 hours, 23 nL of compounds dissolved in DMSO, positive and negative controls was transferred to the assay plate by a pintool work station. The plates were incubated at 37 C for 40 hours. The fluorescence intensity were measured at 0h, 8h, 16h, 24h, 32h and 40h time points using ViewLux plate reader during compound treatment.
% is set by controls: 0 for no effect and ±100 for the full control effect; potency is the fitted concentration of half-maximal effect.

Structure (SMILES) | cytotoxicity increase | Potency
COc1ccc(S(=O)(=O)N2C(=O)[C@@](c3ccccc3OC)(N3C[C@H](O)C[C@H]3C(=O)N(C)C)c3cc(Cl)ccc32)c(OC)c1 | 3.67% | 
CN(C)CCCN1c2ccccc2Sc2ccccc21 |  | 23.9 µM (active)
COc1cc2nc(Cl)nc(N)c2cc1OC | -13.7% [at 35.3 µM] | 
CC1=CCCC(C)(C)C12CCC(C)O2 (stereo not given) | -1.71% | 
CCCCCCCCCCO[C@@H]1O[C@H](CO)[C@@H](O)[C@H](O)[C@H]1O | 22.1% | 
Cc1[nH]c(C)c(Cl)c(=O)c1Cl | -7.2% [at 15.8 µM] | 
C[C@H](CCC(=O)O)[C@H]1CC[C@H]2[C@@H]3CC[C@@H]4C[C@H](O)CC[C@]4(C)[C@H]3C[C@H](O)[C@]12C | 22.2% | 
CCCCC1=NC2(CCCC2)C(=O)N1Cc1ccc(-c2ccccc2-c2nn[nH]n2)cc1 | -2.71% [at 35.3 µM] | 
Cc1ccccc1S(=O)(=O)O | -0.624% | 
C/C(=C(\CCOP(=O)(O)O)SC(=O)c1ccccc1)N(C=O)Cc1cnc(C)nc1N | -0.701% [at 6.97 µM] | 
CC(C)CC(=O)C1C(=O)c2ccccc2C1=O | 13% | 
Cc1nn(C)c(Oc2ccccc2)c1/C=N/OCc1ccc(C(=O)OC(C)(C)C)cc1 | 2.26% | 
C=CC(=O)OCCOCCOCCOCCOC(=O)C=C |  | 39.1 µM (active) and 13.7 µM (active)
O=[N+]([O-])c1ccc2[nH]ncc2c1 | -13.6% | 
CCCCCCCN | -1.84% | 
CC(=O)c1cccc([N+](=O)[O-])c1 | 1.97% | 
OCCNCc1ccccc1 | -5.66% | 
CC1=CC=C(C(C)C)CC1 | 5.91% | 
CCN(CC)c1ccc(C(=C2C=CC(=[N+](CC)CC)C=C2)c2cc(S(=O)(=O)O)ccc2S(=O)(=O)[O-])cc1 | -18.1% [at 35.3 µM] | 
O=C1[C@H]2CCCC[C@H]2C(=O)N1CCCCN1CCN(c2nsc3ccccc23)CC1 | 5.41% [at 35.3 µM] | 

Structure (SMILES) | cytotoxicity increase | Potency
CCC(Cl)CCC(Cl)C(Cl)CC(Cl)C(Cl)C(Cl)CCl (stereo not given) | -1.69% | 
COc1cc(C(=O)OCCCN2CCCN(CCCOC(=O)c3cc(OC)c(OC)c(OC)c3)CC2)cc(OC)c1OC |  | 21.3 µM (active)
CC(C)Nc1ccc(NC(C)C)c2c1C(=O)c1ccccc1C2=O |  | 9.06 µM (active)
CC(=O)NO | -7.6% [at 35.3 µM] | 
CC1=CC[C@H](C(C)C)C=C1 | 22.6% | 
CCCCOC(=O)CCCCCCCC(=O)OCCCC | -0.164% | 
C=C(C)C(=O)OCC | 0.506% | 
CCO[C@H](Cc1ccc(OCCc2ccc(OS(C)(=O)=O)cc2)cc1)C(=O)O | -15.7% [at 35.3 µM] | 
CCCn1cnc2c1c(=O)n(CCCCC(C)=O)c(=O)n2C | 8.37% [at 35.3 µM] | 
C[N+]1(C)CCC(OC(=O)C(O)(c2ccccc2)C2CCCC2)C1 (stereo not given) | 15.8% [at 35.3 µM] | 
C=C(C)C(=O)OCCO | -1.01% | 
CN(C)CCOC(c1ccccc1)c1ccc(Br)cc1 (stereo not given) |  | 23.9 µM (active)
Cc1cc(N)c2cc(NC(=O)Nc3ccc4nc(C)cc(N)c4c3)ccc2n1 | -51.1% [at 35.3 µM] | 
CN(C)C(=O)NC1(c2ccccc2)CCN(CC[C@@]2(c3ccc(F)c(F)c3)CN(C(=O)c3ccccc3)CCO2)CC1 | 28.6% | 
CCOc1ccc(O)cc1 | -16.2% | 
O=C(O)CNCC(=O)O | -4.58% [at 6.97 µM] | 
CCCCCCOC(=O)NC(=N)c1ccc(NCc2nc3cc(C(=O)N(CCC(=O)OCC)c4ccccn4)ccc3n2C)cc1 |  | 23.9 µM (active)
CCCCCCc1ccc(-c2ccc(C#N)cc2)cc1 | 0.104% | 
CC(C)C[C@H]1C(=O)N2CCC[C@H]2[C@]2(O)O[C@](NC(=O)[C@@H]3C=C4c5cccc6[nH]c(Br)c(c56)C[C@H]4N(C)C3)(C(C)C)C(=O)N12 | -1.46% [at 35.3 µM] | 
COc1cc2c(cc1OC)C(C(C(=O)N(CCc1ccc(OC)c(OC)c1OC)CCc1ccc(OC)c(OC)c1OC)c1ccccc1)=NCC2 (stereo not given) | 7.62% [at 35.3 µM] | 
